# Source: PubChem BioAssay (Tox21)
# Several values for one entry are separate records, joined by “and”; a condition that tells them apart may be missing. Identical values can stand only once. Inconclusive results are not listed. Where a call stands in place of a potency, no number is given. A structure can be active in one record and inactive in another. Activity calls are given as the source filed them. Unless noted, calls come from the whole dose curve.
# Assay: qHTS assay to identify small molecule antagonists of the sonic hedgehog signaling (Shh) pathway - cell viability counter screen (AID 1259367; active = well fitted cell-killing curve with a large enough effect in the repeat runs; note: nearly all actives have a fitted effect of over 55% in size)
# Conditions: NIH/3T3 Gli1-Luc viability, CellTiter-Fluor, 24 h; series mostly up to 92.4 µM
# Procedure, shortened: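 Cells: 3T3 Gli1-Luc, 2,000/well, 4 hr pre-incubation. Compounds in DMSO, then conditioned medium. Incubation 24 hr, 37C, 5% CO2. CellTiter-Fluor at 23 hr, 1 hr, fluorescence.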
row,Compound,Potency
1,COc1ccc2c(c1)c(CC(=O)O)c(C)n2C(=O)c1ccc(Cl)cc1,inactive
2,O=c1[nH]cnc2c1ncn2[C@H]1CC[C@@H](CO)O1,inactive
3,CN(C)C(=O)Nc1ccc(Cl)c(Cl)c1,inactive
4,CC12CCC(CC1)C(C)(C)O2,inactive
5,CCOc1ccc(NC(C)=O)cc1,inactive
6,CCCCC1(COC(=O)CCC(=O)O)C(=O)N(c2ccccc2)N(c2ccccc2)C1=O,inactive
7,CCCc1cc(=O)[nH]c(=S)[nH]1,inactive
8,CCOC(N)=O,inactive
9,CCCCCCCC(=O)OCC(COC(=O)CCCCCCC)OC(=O)CCCCCCC,inactive
10,O=C1OC2(c3ccccc31)c1cc(Br)c(O)c(Br)c1Oc1c2cc(Br)c(O)c1Br,inactive
11,NC(=O)c1cccnc1,inactive
12,CN1[C@@H]2CC(OC(=O)[C@H](CO)c3ccccc3)C[C@H]1[C@@H]1O[C@@H]12 (some centres undefined),inactive
13,CN(C)CCOC(c1ccccc1)c1ccccc1,inactive
14,CC(=O)CCC(=O)O,inactive
15,C=CCc1ccc(O)c(OC)c1,inactive
16,CC(C)C(=O)Nc1ccc([N+](=O)[O-])c(C(F)(F)F)c1,inactive

# Assay: qHTS assay to identify small molecule agonists of the sonic hedgehog signaling (Shh) pathway (AID 1259368); note: nearly all actives have a fitted effect of over 15% in size
# Conditions: NIH/3T3 Gli1-Luc reporter, luciferase, 24 h, stronger effect = higher value; series mostly up to 92.4 µM
# Procedure, shortened: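 NIH/3T3-derived 3T3Gli1-Luc cells carrying a stably integrated Gli1 response element–firefly luciferase reporter were plated, left 4 hr at 37 C, then given compounds in DMSO for 24 hr. Luminescence was read 30 min after adding luciferase reagent.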
row,Compound,outcome
1,COc1ccc(C(Cl)=C(c2ccc(OC)cc2)c2ccc(OC)cc2)cc1,inactive
2,NS(=O)(=O)c1cc2c(cc1Cl)NCNS2(=O)=O,inactive
3,COc1ccc2c(c1)c(CC(=O)O)c(C)n2C(=O)c1ccc(Cl)cc1,inactive
4,O=c1[nH]cnc2c1ncn2[C@H]1CC[C@@H](CO)O1,inactive
5,Cc1ncc([N+](=O)[O-])n1CCO,inactive
6,CCc1nc(N)nc(N)c1-c1ccc(Cl)cc1,inactive
7,CN(C)C(=O)Nc1ccc(Cl)c(Cl)c1,inactive
8,CCCCOC(=O)c1ccc(O)cc1,inactive
9,CC12CCC(CC1)C(C)(C)O2,inactive
10,CCOc1ccc(NC(C)=O)cc1,inactive
11,CCCCC1(COC(=O)CCC(=O)O)C(=O)N(c2ccccc2)N(c2ccccc2)C1=O,inactive
12,CCCc1cc(=O)[nH]c(=S)[nH]1,inactive
13,CCOC(N)=O,inactive
14,CCN(CC)C(=O)c1cccc(C)c1,inactive
15,CCCCCCCC(=O)OCC(COC(=O)CCCCCCC)OC(=O)CCCCCCC,inactive
16,O=C1OC2(c3ccccc31)c1cc(Br)c(O)c(Br)c1Oc1c2cc(Br)c(O)c1Br,inactive
17,NC(=O)c1cccnc1,inactive
18,CN1[C@@H]2CC(OC(=O)[C@H](CO)c3ccccc3)C[C@H]1[C@@H]1O[C@@H]12 (some centres undefined),inactive
19,CN(C)CCOC(c1ccccc1)c1ccccc1,inactive
20,CC(=O)CCC(=O)O,inactive
21,Cc1c(C(=O)O)c(O)cc2c1C(=O)c1c(O)c([C@@H]3O[C@H](CO)[C@@H](O)[C@H](O)[C@H]3O)c(O)c(O)c1C2=O,inactive
22,CN1CCc2cccc3c2[C@H]1Cc1ccc(O)c(O)c1-3,inactive
23,CCCCCCCCCCCCCCCC[N+](C)(C)Cc1ccccc1,inactive
24,C=CCc1ccc(O)c(OC)c1,inactive
25,NC(CO)(CO)CO,inactive
26,CS(=O)(=O)OCCCCOS(C)(=O)=O,inactive
27,O=S1(=O)OC(c2ccc(O)cc2)(c2ccc(O)cc2)c2ccccc21,inactive
28,CC(C)C(=O)Nc1ccc([N+](=O)[O-])c(C(F)(F)F)c1,inactive
29,CCCCCCc1ccc(O)cc1O,inactive

# Assay: qHTS assay to identify small molecule antagonists of the sonic hedgehog signaling (Shh) pathway (AID 1259369); note: nearly all actives have a fitted effect of over 45% in size; note: potency is the fitted concentration of half-maximal effect
# Conditions: NIH/3T3 Gli1-Luc reporter, Shh antagonist, luminescence 24 h; series mostly up to 92.4 µM
# Procedure, shortened: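 NIH/3T3-derived 3T3Gli1-Luc cells with stably integrated Gli1-Luc reporter were preincubated 4hr at 37 C, then given compounds in DMSO plus Shh conditioned medium and incubated 24hr. Firefly luciferase luminescence read after 30min reagent at room temperature.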
row,Compound,Potency
1,COc1ccc(C(Cl)=C(c2ccc(OC)cc2)c2ccc(OC)cc2)cc1,inactive
2,NS(=O)(=O)c1cc2c(cc1Cl)NCNS2(=O)=O,inactive
3,COc1ccc2c(c1)c(CC(=O)O)c(C)n2C(=O)c1ccc(Cl)cc1,inactive
4,O=c1[nH]cnc2c1ncn2[C@H]1CC[C@@H](CO)O1,inactive
5,Cc1ncc([N+](=O)[O-])n1CCO,inactive
6,CCc1nc(N)nc(N)c1-c1ccc(Cl)cc1,17.5 µM (active) and 27.3 µM (active)
7,CN(C)C(=O)Nc1ccc(Cl)c(Cl)c1,inactive
8,CCCCOC(=O)c1ccc(O)cc1,inactive
9,CC12CCC(CC1)C(C)(C)O2,inactive
10,CCOc1ccc(NC(C)=O)cc1,inactive
11,CCCCC1(COC(=O)CCC(=O)O)C(=O)N(c2ccccc2)N(c2ccccc2)C1=O,inactive
12,CCCc1cc(=O)[nH]c(=S)[nH]1,inactive
13,CCOC(N)=O,inactive
14,CCN(CC)C(=O)c1cccc(C)c1,inactive
15,CCCCCCCC(=O)OCC(COC(=O)CCCCCCC)OC(=O)CCCCCCC,inactive
16,O=C1OC2(c3ccccc31)c1cc(Br)c(O)c(Br)c1Oc1c2cc(Br)c(O)c1Br,inactive
17,NC(=O)c1cccnc1,inactive
18,CN1[C@@H]2CC(OC(=O)[C@H](CO)c3ccccc3)C[C@H]1[C@@H]1O[C@@H]12 (some centres undefined),inactive
19,CN(C)CCOC(c1ccccc1)c1ccccc1,inactive
20,CC(=O)CCC(=O)O,inactive
21,Cc1c(C(=O)O)c(O)cc2c1C(=O)c1c(O)c([C@@H]3O[C@H](CO)[C@@H](O)[C@H](O)[C@H]3O)c(O)c(O)c1C2=O,inactive
22,CN1CCc2cccc3c2[C@H]1Cc1ccc(O)c(O)c1-3,2.87 µM (active) and 18.8 µM (active)
23,CCCCCCCCCCCCCCCC[N+](C)(C)Cc1ccccc1,1.78 µM (active) and 6.98 µM (active) and 150 nM (active)
24,C=CCc1ccc(O)c(OC)c1,inactive
25,NC(CO)(CO)CO,inactive
26,CS(=O)(=O)OCCCCOS(C)(=O)=O,inactive
27,O=S1(=O)OC(c2ccc(O)cc2)(c2ccc(O)cc2)c2ccccc21,27.3 µM (active) and inactive
28,CC(C)C(=O)Nc1ccc([N+](=O)[O-])c(C(F)(F)F)c1,17.7 µM (active)
29,CCCCCCc1ccc(O)cc1O,43.4 µM (active)
